Test [1] has as its system Human papillomavirus type 1a protein E7 (residues 44-93). The experiment in a line: HPV1a E7 fragment binders on microarrays, primary screen, biochemical, small-molecule microarray, residues 44-93, 635 nm fluorescence (AID 1108).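 Further: E7 fragment applied at 1 µg/mL in TBST for 1 h at 4 C; score combines spot fluorescence with its signal to noise ratio.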 The following applies: small-molecule microarray binding, fluorescence 635 nm; higher = more signal.
Test [2] can be described thus: modulators of HCV replicon luciferase signal, primary screen, HCV replication inhibitor project, Huh7 cells, luciferase reporter (AID 1109).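 Further: huh7 hepatoma cells harbouring a luciferase neomycin HCV replicon reporter; luciferase luminescence as measure of HCV replicon replication; test concentration not given here.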 The note with it: 48 h, higher = more signal. For orientation: Replicon systems follow genome replication, usually without infectious particles.
Test [3] deals with Left-right determination factor 2 (Homo sapiens) (UniProt O00292). The experiment in a line: LEFTY2 binders on small-molecule microarrays, primary screen, biochemical, small-molecule microarray, 635 nm fluorescence scan (AID 1110). The note with it: LEFTY2 binding, higher = more signal.
Chain of Left-right determination factor 2 (Homo sapiens) (O00292 whole entry, looked up): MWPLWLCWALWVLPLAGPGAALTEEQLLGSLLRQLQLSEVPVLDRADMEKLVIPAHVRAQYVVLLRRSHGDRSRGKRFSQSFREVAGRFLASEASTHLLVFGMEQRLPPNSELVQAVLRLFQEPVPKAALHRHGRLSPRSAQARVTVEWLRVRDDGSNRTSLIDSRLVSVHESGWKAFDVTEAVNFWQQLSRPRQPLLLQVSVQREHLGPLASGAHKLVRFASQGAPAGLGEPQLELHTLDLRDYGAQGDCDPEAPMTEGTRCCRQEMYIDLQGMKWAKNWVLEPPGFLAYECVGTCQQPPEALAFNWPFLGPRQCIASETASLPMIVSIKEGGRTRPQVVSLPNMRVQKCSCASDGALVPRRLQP
The target of test [4] is Calmodulin-1 (Homo sapiens) (UniProt P0DP23). The experiment in a line: CALM1 binders on microarrays, EGTA buffer, profiling panel, biochemical, small-molecule microarray, Cy5-labelled CALM1 (AID 1111).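 Further: labelled calmodulin applied in Tris saline Tween buffer holding calcium plus EGTA and DTT.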 The following applies: Cy5-CALM1 binding fluorescence, higher = more signal.
The target is the same in test [5]. The test is described as follows: calcium-bound CALM1 binders on microarrays, profiling panel, artefact control for SMM control-protein annotation, biochemical, small-molecule microarray, Cy5-labelled CALM1, plus calcium (AID 1112).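 Further: score merges spot fluorescence with signal to noise from triplicate slides.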 The following applies: Cy5-CALM1 binding fluorescence, higher = more signal.
Test [6] is described as follows: small-molecule microarray binders of probe aWnt5a, primary screen, biochemical, biotinylated probe, 635/667 nm fluorescence (AID 1113).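 Further: score merges 667 nm fluorescence intensity with signal-to-noise per printed feature.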 The following applies: higher = more signal.
Test [7] in a line: small-molecule microarray binders of probe aShh, primary screen, biochemical, biotinylated probe, 635/667 nm fluorescence (AID 1114).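 Further: probe is biotin-labelled aShh protein from a stem cell growth factor screen; measures binding of labelled protein to compounds printed on the slide; score merges feature fluorescence at 667 nm with signal-to-noise.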 The following applies: higher = more signal.
Test [8] is described as follows: small-molecule microarray binders of probe aNog, primary screen, biochemical, biotinylated probe, 635/667 nm fluorescence (AID 1115).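 Further: probe is biotinylated aNog protein used at 0.15 µg/mL for 1 h at 4 C; z-score combines 667 nm fluorescence of each spot with its signal to noise.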 The following applies: higher = more signal.
Test [9] has as its target Torsin-1A-interacting protein 1 (Homo sapiens) (UniProt Q5JTV8). The test is described as follows: LAP1 binders from COS7 cell lysate, primary screen, small-molecule microarray, 635/667 nm fluorescence (AID 1116). The following applies: COS7-hLAP1 lysate binding, 635 nm fluorescence, higher = more signal.
For test [10], the target named is Alpha-bungarotoxin (Bungarus multicinctus) (UniProt P60615). The experiment in a line: alpha-bungarotoxin binders on microarray, profiling panel, artefact control for SMM control protein annotation, biochemical, small-molecule microarray, Alexa647 label, 635/667 nm fluorescence (AID 1117). The following applies: alpha-BTX-A647 binding fluorescence, higher = more signal.
Chain of Alpha-bungarotoxin (Bungarus multicinctus) (P60615 whole entry, looked up): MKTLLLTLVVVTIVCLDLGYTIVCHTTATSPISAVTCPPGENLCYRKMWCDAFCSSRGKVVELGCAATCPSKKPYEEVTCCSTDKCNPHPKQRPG

A further test concerns the target Albumin (Bos taurus) (UniProt P02769). The experiment in a line: bovine serum albumin binders on microarray, profiling panel, artefact control for SMM control protein annotation, biochemical, small-molecule microarray, Alexa647 label, 635/667 nm fluorescence (AID 1118).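 Further: score merges 667 nm emission intensity and signal-to-noise per printed compound spot.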 The following applies: BSA-A647 binding, fluorescence 635 nm, higher = more signal.
Test [11] is described as follows: small-molecule microarray binders of probe aXIP, primary screen, biochemical, NeuroSMM set, 635/667 nm fluorescence (AID 1119).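 Further: probe is the protein aXip251-270 applied at 1 µg/mL to compound-printed slides; binding of probe to printed compounds measured as 667 nm fluorescence plus signal to noise.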 The note with it: higher = more signal, called active from +8 up or from −8 down.
Test [12] is described as follows: small-molecule binders of probe aNOTCH3, primary screen, biochemical, small-molecule microarray, 635/667 nm fluorescence (AID 1120).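 Further: probe is a biotin-tagged antibody raised against NOTCH3 rather than NOTCH3 protein; score merges spot fluorescence near 667 nm with spot signal to noise.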 The following applies: higher = more signal.
The nature of test [13]: small-molecule binders of probe aNOTCH2, primary screen, biochemical, small-molecule microarray, 635/667 nm fluorescence (AID 1121).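 Further: score merges feature fluorescence read at 667 nm with its signal to noise.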 The note with it: higher = more signal.
Test [14] deals with Carbonic anhydrase 2 (Homo sapiens) (UniProt P00918). The experiment in a line: CAII small-molecule binders, profiling panel, biochemical, small-molecule microarray, Alexa647-labelled CAII (AID 1122). The note with it: CAII-A647 binding fluorescence, higher = more signal.
The nature of test [15]: COS7 lysate on small-molecule microarray, probe aHis, 635 nm (AID 1123).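 Further: z-score combines 667nm fluorescence intensity with signal-to-noise per printed compound spot.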 The following applies: COS7 cell lysate, fluorescence, higher = more signal.
Test [16] can be described thus: compound binding in COS7 lysate, probe aLAP1, primary screen, cell lysate, small-molecule microarray (AID 1124).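 Further: lysate comes from COS7 cells expressing LAP1 and is applied at 0.3 µg/mL; score merges spot fluorescence near 667 nm with signal-to-noise over triplicate slides.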 The following applies: probe aLAP1, fluorescence, higher = more signal.
The test system of another test is Sam68 (KHDRBS1). The test is described as follows: Sam68 small-molecule binders, primary screen, biochemical, small-molecule microarray, 635 nm fluorescence (AID 1125).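 Further: score merges 667 nm channel intensity with signal to noise over triplicate slides.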 The note with it: small-molecule microarray binding, higher = more signal.
Test [17] deals with Chordin-like protein 2 (CHRDL2). The experiment in a line: CHRDL2 small-molecule binders, primary screen, biochemical, small-molecule microarray, 635 nm fluorescence (AID 1126).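 Further: printed compound slides probed with Chrdl2 protein at 4 µg/mL for 1 h at 4 C; score merges 667 nm emission intensity with signal to noise over three replicate slides.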 The following applies: small-molecule microarray binding, fluorescence 635 nm; higher = more signal.
Test [18] has as its target Concanavalin-A (Canavalia ensiformis) (UniProt P02866). The experiment in a line: ConA small-molecule binders, primary screen, artefact control for SMM control protein annotation, biochemical, small-molecule microarray, Alexa647 label, 635 nm (AID 1127).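 Further: z combines 667 nm emission intensity with signal-to-noise across three replicate slides.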 The note with it: ConA-A647 binding fluorescence, higher = more signal.

This passage reports composite z-score, z-score and composite Z-score results from PubChem BioAssay.

The source made the active and inactive calls.

Chain of Torsin-1A-interacting protein 1 (Homo sapiens) (Q5JTV8 whole entry, looked up): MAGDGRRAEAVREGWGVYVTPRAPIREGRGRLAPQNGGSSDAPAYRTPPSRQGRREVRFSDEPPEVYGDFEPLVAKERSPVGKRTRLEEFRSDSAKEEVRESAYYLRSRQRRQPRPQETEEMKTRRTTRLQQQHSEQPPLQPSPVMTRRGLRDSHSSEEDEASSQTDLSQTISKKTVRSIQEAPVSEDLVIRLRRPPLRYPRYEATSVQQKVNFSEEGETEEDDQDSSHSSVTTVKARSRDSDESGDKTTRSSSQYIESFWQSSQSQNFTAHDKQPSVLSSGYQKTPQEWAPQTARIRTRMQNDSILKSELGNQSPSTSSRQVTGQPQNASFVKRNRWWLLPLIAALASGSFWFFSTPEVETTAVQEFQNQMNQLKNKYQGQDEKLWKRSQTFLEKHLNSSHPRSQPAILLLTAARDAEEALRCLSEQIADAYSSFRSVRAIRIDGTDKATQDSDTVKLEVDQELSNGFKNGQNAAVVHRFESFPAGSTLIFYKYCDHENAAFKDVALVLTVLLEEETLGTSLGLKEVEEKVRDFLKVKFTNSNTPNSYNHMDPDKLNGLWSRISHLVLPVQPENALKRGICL
Chain of Albumin (Bos taurus) (P02769 whole entry, looked up): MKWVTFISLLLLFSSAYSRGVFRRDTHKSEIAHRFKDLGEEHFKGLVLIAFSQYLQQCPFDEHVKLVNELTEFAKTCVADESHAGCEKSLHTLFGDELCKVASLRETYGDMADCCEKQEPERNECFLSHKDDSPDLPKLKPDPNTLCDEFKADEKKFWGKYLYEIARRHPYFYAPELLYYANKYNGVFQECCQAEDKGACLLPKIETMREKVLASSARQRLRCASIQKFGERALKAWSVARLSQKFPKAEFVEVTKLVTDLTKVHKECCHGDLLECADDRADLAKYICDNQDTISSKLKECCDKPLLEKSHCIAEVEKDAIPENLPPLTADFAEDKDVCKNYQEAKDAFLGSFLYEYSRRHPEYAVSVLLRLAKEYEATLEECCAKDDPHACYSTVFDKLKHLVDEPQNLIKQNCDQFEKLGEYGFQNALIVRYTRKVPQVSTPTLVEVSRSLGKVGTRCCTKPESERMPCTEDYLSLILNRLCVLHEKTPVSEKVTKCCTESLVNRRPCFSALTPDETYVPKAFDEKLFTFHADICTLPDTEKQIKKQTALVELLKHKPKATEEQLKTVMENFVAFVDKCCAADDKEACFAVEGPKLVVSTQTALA
Chain of Concanavalin-A (Canavalia ensiformis) (P02866 whole entry, looked up): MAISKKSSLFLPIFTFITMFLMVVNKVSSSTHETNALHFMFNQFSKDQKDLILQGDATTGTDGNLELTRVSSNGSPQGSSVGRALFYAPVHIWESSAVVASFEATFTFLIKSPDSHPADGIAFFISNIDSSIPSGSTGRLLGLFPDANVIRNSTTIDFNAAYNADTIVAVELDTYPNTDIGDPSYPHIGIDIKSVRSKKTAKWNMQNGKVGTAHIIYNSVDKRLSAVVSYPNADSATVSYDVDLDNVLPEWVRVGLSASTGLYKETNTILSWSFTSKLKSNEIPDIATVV

Consider `O=C1OCC=C[C@H]2OC34C=CCN(CCN5CCOCC5)C(=O)[C@H]3N(CCCCCO)C(=O)[C@@H]4[C@@H]12` (stereo not given in full), for which the composite z-score in test [1] is -1.19; in test [3], -0.258; in test [4], -0.234; in test [5], -0.953; in test [6], -0.178; in test [7], -0.223. Also, the composite z-score was -0.278 in test [8]; -0.607 in [9]; 0.396 in test [10]; 0.485 in the test with Albumin (Bos taurus); 0.0694 in test [12]; -0.117 in [13]. The composite z-score in [14] is 0.829; in [15], 2.03; in test [16] it was -0.723; in the test on Sam68 (KHDRBS1) it was -0.229; in test [17], 0.129; in [18] it was 0.476. The z-score in [2] is 0.557. For the same compound, in test [11], the composite Z-score was -0.232 (inactive).
`COC(=O)[C@]1(Cc2ccccc2N=[N+]=[N-])N=C(c2ccc(OCCCO)cc2)O[C@@H]1c1ccccc1`: the composite z-score is -0.296 in [1]; -0.96 in test [3]; 0.279 in [4]; 0.41 in [5]; 0.0831 in test [6]; -0.111 in test [7]. Also, the composite z-score in test [8] is 0.534; in [9] it was 0.738; in test [10], 0.41; with Albumin (Bos taurus), -0.274; in test [12] it was 0.0773; in test [13], -0.0487. The composite z-score in [14] was 0.412; in test [15], 1.82; in [16], 0.225; with Sam68 (KHDRBS1), 0.622; in test [17], -1.1; in test [18] it was 0.458. The z-score in test [2] was -3.3. Further, the composite Z-score in [11] was 0.747 (inactive).
For the compound `Cc1ccc(S[C@]2(C(=O)NCCN3CCOCC3)CC(=O)N(C3Cc4ccccc4C3)[C@@H]2c2ccc(CO)cc2)cc1`, the composite z-score is 1.36 in test [1]; -1.59 in [3]; -0.482 in [4]; -0.399 in [5]; -0.0425 in test [6]; -0.181 in test [7]. Also, the composite z-score in test [8] is 0.775; in test [9] it was 0.143; in [10], 0.0451; with Albumin (Bos taurus), 0.0022; in test [12], -0.159; in test [13], -0.0745. The composite z-score was 0.66 in test [14]; 2.08 in [15]; 0.0297 in test [16]; 0.151 with Sam68 (KHDRBS1); -0.373 in [17]; 0.152 in test [18]. The compound further came in with a z-score in test [2] of -1.56. Also, the composite Z-score in test [11] was 0.39 (inactive).
Consider `CCOc1cc(C(O)C2C=CC3C(=O)NC(=O)C3N2Nc2ccccn2)ccc1O` (stereo not given), for which the composite z-score was -0.357 in [1]; 0.205 in test [3]; 0.384 in test [4]; -0.108 in test [5]; -0.198 in test [6]; -0.117 in test [7]. Besides, the composite z-score in [8] is 0.0258; in [9] it was 0.229; in [10] it was 0.297; with Albumin (Bos taurus), 0.409; in test [12], -0.0663; in test [13] it was 0.0065. The composite z-score in test [14] is 0.121; in [15] it was -0.086; in [16], 0.241; in the test on Sam68 (KHDRBS1), -0.352; in test [17], 0.143; in test [18], 0.0306. This compound yielded a z-score in [2] of 0.294. The composite Z-score in [11] was 0.057 (inactive).
`CN1C(=O)C2C=CC(C(O)c3cccc4ccccc34)N(NC(=O)OC(C)(C)C)C2C1=O` (stereo not given): the composite z-score in test [1] is 1.28; in test [3], -0.22; in test [4], 2.49; in [5], 1.43; in test [6], -0.0512; in test [7], -0.0813. For the same compound, the composite z-score in [8] was -0.125; in test [9], 2.66; in test [10], 1.19; with Albumin (Bos taurus), 1; in [12], 0.479; in [13] it was 0.385. Further, the composite z-score in [14] is 0.752; in [15], 2.95; in test [16], 1.57; with Sam68 (KHDRBS1), 1.3; in test [17], -0.705; in test [18], 1.17. Moreover, in test [2], the z-score was -0.602. Moreover, in [11], the composite Z-score was 0.58 (inactive).
On to `O=C(O)[C@]1(CCS(=O)(=O)c2ccccc2)N=C(c2ccc(OCCCO)cc2)O[C@@H]1c1ccccc1`, for which the composite z-score in test [1] is 0.0626; in test [3] it was -0.004; in test [4] it was 0.737; in [5], 0.4; in test [6] it was 0.0216; in test [7], -0.0322. The composite z-score in test [8] was 1.82; in test [9] it was -0.357; in test [10], -0.0315; in the test with Albumin (Bos taurus), 0.815; in test [12] it was 0.196; in [13], 0.197. Further, the composite z-score is 0.858 in [14]; 2.59 in test [15]; 0.341 in test [16]; 0.541 in the test on Sam68 (KHDRBS1); -0.0616 in [17]; -0.251 in test [18]. Further, the z-score in [2] is -0.0254. Also, in test [11], the composite Z-score was 0.207 (inactive).
